Assay results published in the supplement of paper PMC12532568.
Where a name gives a salt, the structure may show the parent alone.

What was measured:
[1] = tested on: Danio rerio larvae Tg(actc1b:ZsGreen-LC3), 3 dpf; assay: LC3 puncta relative area vs vehicle, without NH4Cl (log2 fold change); higher = more autophagosomes; conditions: 10 µM; treatment time 16 h; NH4Cl: none
Procedure: (§1)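 Transgenic Tg(actc1b:ZsGreen-map1lc3) zebrafish larvae (2 dpf) were treated for 16 h with Tocris library compounds at 10 µM (n = 12 larvae per compound). Skeletal-muscle LC3 puncta area relative to body area was measured by high-content confocal imaging before and after 4 h of 100 mM NH4Cl (autophagic flux), normalised to vehicle (DMSO), and reported as log2 fold change.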

[2] = tested on: Danio rerio larvae Tg(actc1b:ZsGreen-LC3), 3 dpf; assay: LC3 puncta relative area vs vehicle, with NH4Cl (autophagic flux) (log2 fold change); higher = more autophagy; conditions: 10 µM; treatment time 16 h; NH4Cl: + 100 mM, 4 h
Procedure: as §1

Row | SMILES | LC3 puncta (log2) [1] | LC3 puncta (log2) [2]
1 | O=C1CC2(CCCC2)CC(=O)N1CCCCNCC1COc2ccccc2O1 (configuration not stated) | -0.00847 | –
2 | N=C(N)S/C=C\C(=O)O [ZAPA sulfate] | – | 0.0813
